# Measured values taken from the supplement of paper PMC6555819.
# System: VDR:RXRa (NR concentration 270 nM, RXRa partner concentration 90 nM)
# Test: PBM binding z-score (relative to random genomic background probes); higher = stronger binding; sequences stand for … in GC…GCGATTGACAGCGTAGAATGAAGG
# Experimental: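 Protein-binding microarray (Agilent 4x180K custom design, double-stranded 60-nt probes: 5' GC cap, 34-nt variable region, 24-nt constant primer region; full probe sequence given). Purified or IVT nuclear receptor:RXRα heterodimers (3:1 NR:RXRα, mostly 270:90 nM) or homodimers were incubated for 1 h in PBS with 2% milk and no ligand, then detected with Alexa488 antibodies. Fluorescence from o1-orientation probes (~5 replicates averaged) was converted to z-scores against 500 random hg19 background probes. Variable regions are seed direct-repeat (DR0–DR5) sites, all their single-nucleotide variants and half-site ablations.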
row,Sequence,PBM binding z-score
1,TCTCGAAGGACACGAAGGTCAGAGCTTTCCAGAG,1.86
2,CATACAGGGTCAGCTAGGCAAGAGTAGGGACGGC,2.53
3,TCTATGAGTTGAAGGGCAACCGACGAGTCCGTTT,0.953
4,CCGAGTAGGTTATGGGGAATTCAGGCAACGGTGA,0.0968
5,TGTCAAAGTGCAAAGGTAACGTAAGTATCCACAC,1.59
6,ATATGTATGTTAGCTGGGGTCATTCAGACTAGGC,5.07
7,CGTCAAAGTTCAACTAAGGTAACGTACAGCACGC,4.64
8,TAGCCTAGGTCACTCAGGGGCCAGTATAGAAAGC,2.42
9,CGTCCAAGGTCAAAGGTCAGTGAAGAGATGACGG,6.76
10,ATCTCTAGGTAAAAGTTAAGTGAATCCCGAGGAT,-0.0664
11,ATCGAAAGGTCGAAGGTGAGTAGACCCACCCGAA,2.43
12,CCGACTGGGGCAAAGGTGACCATACTCAGTACGA,0.389
13,TCATATAGGTAAACAGGAGAAAGTCCGTAAGTTA,0.716
14,TCTAGTTGGTCAAAGGGCACACACTCGAAATGCG,1.78
15,CCTACTGGGCCAGCAGGTCATTGATATCAACGTT,1.26
16,AGTCAAAGTTCACTAGGTAACTTAAGATTCAGCT,3.88
17,GCGACTGGGGCATCAACAGGTTACCATAACTTAA,0.0297
18,CGTCCAAGGTCAGCAGGTCAGTTAAAGCGACGTG,4.23
19,TAGCCTAGGTCAGATCGGGCTAGTATACGCTATA,0.302
20,AGAACGATGGCAATGAGTTGATAGCACGGGTGGC,0.528

row,Sequence,PBM binding z-score
1,AGTCAAAGTTCACTAGGTAACGTTAGATTCAGCT,4.07
2,ATCTCTAGGTAAAGTTCTGTGAAAGATCGATAGA,0.335
3,CCTCGTTGGTCAGGAGGTCACACACCGGATATGA,3.77
4,TCTTGTAGATCAACGGGAGGTTAAGAAAGATCGA,0.477
5,TCTTGTAGATCAAGCAGGTTAAGAGAGCCTGAGT,0.331
6,GCTCGGAGGCCAAGGTCAGAGCTTTGTCCGTAGA,1.16
7,TCTGCTAGGCCAACGATGGTCAGCTAATCTGCTA,-0.596
8,TCTTGTAGATCAATAGAGGTTAGGAAAGTGCGCT,1.05
9,ATCGAAAGTTCGACGAGGTGAGTATACACCGTTT,2.81
10,CTCGAAAAGTCGGTTGAGGTGAGTATACGGATAA,-0.065
11,AGTCAAAGTTCAGGACGAGGTAACGGAAAGCACG,2.86
12,CGTCAATGTTCAACTAAGGTAACGTAAAGCACGC,0.565
13,ATGGAAAGGTCGACGAGGTGAGTATACACCGTTT,5.25
14,GCTAGTTGGTCAGTAAAAGGTCAAACACCGGTCG,4.29
15,ATCTCTAGGTAAGACACAGTTCAGTGAAGAACGC,1.14
16,CGTCAAAGTTCAAGGGAACGTAACAGAAAGCAGC,3.12
17,TCTTGTAGATCAAAGGTTAAGAAAGCCGAAGCCT,1.37
18,CAAACTATGTCACCGGAAGGTCAAAGTCCGCATG,3.84
19,CCTAGCAGGCCAATCTGGGTCACTCCAGGCTTGA,0.284
20,CCTGCTAGGTCATGGTCACCTAATCTACAGTATG,2.03
